Test [1] concerns CRL-7250. Kind of test: Cytotoxic Profiling of Annotated Libraries Using Quantitative High-Throughput Screening (AID 1296008). Also: potency is read from the fitted curve at half-maximal effect. As to max response: % is scaled to controls: 0 for no effect and ±100 for the full control effect. Particulars: Five cell lines viability, CellTiter-Glo ATP luminescence, 48-72 h; max response: hits give low values. In outline: (§1)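 Compounds were pin-transferred onto cells and incubated 48 or 72 hr at 37 degree Celsius, 95% humidity. CellTiter-Glo was added, plates sat 10 min at room temperature, then ATP-coupled luminescence was imaged as the viability read-out.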
In general terms: In ATP-based viability assays light output follows the ATP content of the culture.

The test system of a further test is HEK293. The description is as above. Particulars: Five cell lines viability, CellTiter-Glo ATP luminescence, 48-72 h; max response: hits give low values. In outline: as §1
Test [2] concerns HaCat. The description is as above. The settings on record: Five cell lines viability, CellTiter-Glo ATP luminescence, 48-72 h; max response: hits give low values. In outline:
as §1

The next test concerns KB-3-1. Described as above. The settings on record: Five cell lines viability, CellTiter-Glo ATP luminescence, 48-72 h; max response: hits give low values. The essentials:
as §1

A further test deals with NIH3T3. The description is as above. Particulars: Five cell lines viability, CellTiter-Glo ATP luminescence, 48-72 h; max response: hits give low values. In outline: as §1
The subject of test [3] is CRL-7250. In words: qHTS assay to identify novel small-molecules to repurpose for Merkel cell carcinoma treatment (AID 1296009). Particulars: MCC and control cell lines, CellTiter-Glo viability, 72 h; at 44.8 µM (top of the series) unless noted. The essentials:
(§2)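 qHTS format: cells treated with library compounds in DMSO across 8 (NPC) or 11 (MIPE) concentrations. Readout after 72 hr at 37 degree celsius was CellTiter-Glo luminescence.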
On the technique in general: qHTS replaces the single test concentration by a dilution series.

Test [4] has as its system HACAT. The test is described as above. The settings on record: MCC and control cell lines, CellTiter-Glo viability, 72 h; at 44.8 µM (top of the series) unless noted. The essentials: as §2
The next test concerns HEK293T. The description is as above. The settings on record: MCC and control cell lines, CellTiter-Glo viability, 72 h; at 44.8 µM (top of the series) unless noted. The essentials: as §2
The next test relates to TAB165. In words: qHTS profiling for inhibitors of Plasmodium falciparum proliferation (AID 504749). Also: potency is read from the fitted curve at half-maximal effect. Particulars: P. falciparum in erythrocytes, SYBR Green DNA, 72 h; series mostly up to 28.7 µM. The essentials: (§3)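 Parasite proliferation within erythrocytes, 72 h exposure. Endpoint: SYBR Green I fluorescence after overnight lysis at room temperature. Controls: 0.29 uM artemisinin, DMSO.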

The subject of the next test is W2. The test is described as above. The settings on record: P. falciparum in erythrocytes, SYBR Green DNA, 72 h; series mostly up to 28.7 µM. In outline:
as §3

Several values for one entry are separate records, joined by “and”; a condition that tells them apart may be missing. Identical values can stand only once. Inconclusive results are not listed. A number with no mark means an inactive call. Activity calls are given as the source filed them. Calls follow the shape of the dose curve; as a rule, active = well fitted inhibition curve with a large enough effect; inconclusive = small, poorly fitted or top-dose-only effect; inactive = flat fitted curve, though single readings scatter.
Also: nearly all actives have a fitted effect of over 60% in size.

On to `O=C(N[C@H]1CN2CCC1CC2)c1ccc(Cl)cc1`, for which the call with CRL-7250 [1], in the test with HEK293, in the test with HaCat [2], with KB-3-1, with NIH3T3 and in the test on CRL-7250 [3] was inactive. Moreover, the outcome in the test on HACAT [4] and with HEK293T was inactive. Besides, the max response is -12.5% with HEK293 and -6.97% in the test on NIH3T3.

For `CO[C@H]1CCC(O[C@H]2C[C@H]([C@]3(C)CC[C@]4(C[C@H](O)[C@@H](C)[C@@H]([C@@H](C)C=C(C)C(=O)[C@H](C)C[C@H](C)C(=O)O)O4)O3)O[C@]3(O[C@@H]([C@H]4O[C@@](O)(CO)[C@H](C)C[C@H]4C)C[C@H]3C)[C@H]2C)O[C@H]1C` (some centres not stated), the results for the Potency in the test on CRL-7250 [1] and in the test on HEK293 were 1050 nM (active) and 590 nM (active), respectively. Moreover, in the test on HaCat [2], the max response was -21.4%.

In the case of `CC(=O)N(C)c1cccc(-c2ccnc3c(C(=O)c4cccs4)cnn23)c1`, the max response in the test on CRL-7250 [1] is -13.2%; in the test on HEK293, -28% and -16.5%; in the test with HaCat [2], 3.39%; with KB-3-1, -3.54%; with NIH3T3, -0.872% and 2.98%. Moreover, the outcome in the test on CRL-7250 [1], with HaCat [2], in the test on KB-3-1, in the test with CRL-7250 [3] and in the test with HACAT [4] was inactive.

Regarding `COc1cc([C@@H]2c3cc4c(cc3[C@@H](O)C3COC(=O)C32)OCO4)cc(OC)c1O` (some centres not stated), the Potency in the test with CRL-7250 [1] is 83.3 nM (active); with HEK293 it was 37.2 nM (active); with KB-3-1 it was 66.2 nM (active); in the test on NIH3T3, 132 nM (active). In the test on HaCat [2], the max response is 3.35%.

Turning to `O=C(Oc1ccc([N+](=O)[O-])cc1)N1CCC(C(O)(c2ccc3c(c2)OCO3)c2ccc3c(c2)OCO3)CC1`, in the test on CRL-7250 [1], the Potency is 13200 nM (active). Besides, the max response in the test on HEK293 is -16.1%; in the test with HaCat [2], -5.43%; with KB-3-1, 5.68% and 6.78%. Further, the call with HaCat [2], in the test with NIH3T3 and with HACAT [4] was inactive.

For the compound `C[C@@H]1CC[C@H]2[C@@H](C)C(=O)O[C@@H]3O[C@@]4(C)CC[C@H]1[C@]32OO4`, the max response with CRL-7250 [1] was -21.1%; in the test with HaCat [2], -10.9%; in the test on KB-3-1, -6.88%; in the test with NIH3T3, -12.8%. Also, the Potency with HEK293 is 1660 nM (active).

For `Cc1nc(-c2ccc(-c3ccc(C(=O)N4CCc5cc6c(cc54)C4(CCN(C)CC4)CO6)cc3)c(C)c2)no1`, the max response in the test on CRL-7250 [1] was -11.3%; with HEK293, 4.59%; in the test with KB-3-1, 2.18%; with NIH3T3 it was 1.47%. Also, the compound was called inactive in the test with HaCat [2] and in the test on HACAT [4].

For the compound `CCN1C[C@]2(OC(=O)c3ccccc3NC(C)=O)CC[C@H](OC)[C@@]34[C@H]5CC6[C@@H](OC)C[C@](O)(C(C[C@@H]23)[C@@H]14)[C@@]5(O)[C@@H]6OC`, the call with CRL-7250 [1], in the test on HaCat [2], in the test on KB-3-1, with NIH3T3, with CRL-7250 [3] and in the test on HACAT [4] was inactive. For the same compound, the max response in the test with HEK293 was -8.41%.

For `O=S(=O)(F)Cc1ccccc1`, the outcome in the test on CRL-7250 [1], in the test on HEK293, in the test with CRL-7250 [3] and in the test with HEK293T was inactive. Moreover, the max response with HaCat [2] is -8.02%; in the test with KB-3-1, 3.23%; in the test with NIH3T3 it was 3.32%.

Turning to `CCOC(=O)c1c(C(C#N)=CN)c2ccc(Cl)c(Cl)c2n1C`, the max response in the test with CRL-7250 [1] is 3.66%; in the test on HEK293 it was -12.5%; in the test on KB-3-1, -3.02%; in the test on NIH3T3, 2.89%. The compound was called inactive with HaCat [2] and in the test with HACAT [4].

`Oc1ccc2c3c1O[C@H]1c4[nH]c5c(c4C[C@@]4(O)[C@@H](C2)N(CC2CC2)CC[C@]314)C[C@@]1(O)[C@H]2Cc3ccc(O)c4c3[C@@]1(CCN2CC1CC1)[C@H]5O4`: the compound was classed as inactive with CRL-7250 [1], in the test with HEK293, in the test on KB-3-1, with CRL-7250 [3] and in the test on HEK293T. Also, the figures for the max response with HaCat [2] and in the test with NIH3T3 were -0.228% and -5.25%, respectively.

As for `CC(N[C@H]1C[C@H]1c1ccccc1)c1ccc2c(c1)OCCO2` (some centres not stated), the max response with CRL-7250 [1] is 1.35% and -26.3%; with HEK293 it was 0.032% and -12.5%; in the test with KB-3-1 it was 2.53% and -2.54%; with NIH3T3, 4.85% and -28.5%. Moreover, the result in the test with HaCat [2] and in the test on HACAT [4] was inactive.

Turning to `c1cc2c(cc1[C@H]1OC[C@H]3[C@H]1CO[C@H]3c1ccc3c(c1)OCO3)OCO2`, the results for the max response with CRL-7250 [1] and in the test with KB-3-1 were -11.7% and 6.13%, respectively. The outcome in the test with HEK293, in the test on HaCat [2], in the test with NIH3T3, in the test with HACAT [4] and in the test with HEK293T was inactive.

For `CC(O)CN1CCN(CC(=O)[O-])CCN(CC(=O)[O-])CCN(CC(=O)[O-])CC1.[Gd+3]` (configuration not stated), the outcome with CRL-7250 [1] and in the test on CRL-7250 [3] was inactive. The max response is -21.1% with HEK293; -14.5% in the test with HaCat [2]; -2.15% and -0.0896% with KB-3-1; -1.05% in the test on NIH3T3.

Regarding `O=[N+]([O-])c1ccc([As](=O)(O)O)cc1`, the Potency was 5010 nM (active) in the test with TAB165 and 4780 nM (active) in the test on W2. In addition, the compound was called inactive in the test on CRL-7250 [1], in the test on HEK293, in the test with HaCat [2], in the test with NIH3T3, in the test with CRL-7250 [3] and with HACAT [4]. In addition, in the test on HEK293T, the compound was called inactive. Further, the max response in the test with KB-3-1 was -9.29%.

Turning to `O=C(O)C(Cl)Cl`, the Potency entry with TAB165 and in the test with W2 was “inactive” each time. Moreover, the compound was classed as inactive in the test with CRL-7250 [1], with HEK293, in the test with HaCat [2], with CRL-7250 [3], in the test on HACAT [4] and in the test on HEK293T. The max response with KB-3-1 is -7.1% and -3.84%; in the test with NIH3T3 it was -3.68%.

The record behind these values is PubChem BioAssay (NCATS).
